Only some compounds are listed: those with a hit (about 7.9% of all), similar ones and a draw of the others.
KB-V1 MDR tox: KB-V1 MDR subline cytotoxicity; KB-V1 MDR cells viability, CellTiter-Glo, 72 h; Potency, µM (series often up to 46.1 µM), hits mostly cytotoxic; 3.4% of 400,000 active; AID 1347076; note: % is set by controls: 0 for no effect and ±100 for the full control effect; nearly all actives have a fitted effect of over 60% in size
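Readout: CellTiter-Glo luminescence, 10 min after addition. Cells: KB-V1 MDR subline, 72 h at 37 degrees C with compound. Analysis: corrected, normalized data fitted to concentration-effect curves.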
MCF10A rereplic: DNA re-replication induction in MCF 10a cells | AID 624296 | 2.9% of 350,000 active | Potency, µM (titrated, usually from 46.1 µM), without a hit: at the highest dose activity, positive = re-replication, hits mostly activators | MCF 10A DNA re-replication, Hoechst nuclear intensity, 48 h; note: % of control where 0% means no effect; nearly all actives have a fitted effect of over 50% in size
KB-3-1 tox: KB-3-1 parental cell cytotoxicity. Potency, µM (highest dose often 46.1 µM), actives largely listed as cytotoxic. AID 1347075. KB-3-1 viability, CellTiter-Glo ATP luminescence, 72 h. 1.4% of 400,000 active; note: % is set by controls: 0 for no effect and ±100 for the full control effect; nearly all actives have a fitted effect of over 60% in size
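Screening of KB-3-1 cells (DMEM, 10% FBS, phenol-red free) ran from lowest to highest compound concentration; after 72 h at 37 °C viability was read luminescently and curves fitted.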
HT1080 IDH1KD tx: toxicity to HT-1080 IDH1 knockdown cells (counter line); HT-1080 IDH1 knockdown viability, ATP luminescence, 48 h; Potency, µM (top dose mostly 46.1 µM), without a hit: top-dose activity, negative = toxicity, most hits filed as cytotoxic; 2% of 360,000 active; AID 686971;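 note: 0% = DMSO wells and -100% = cell-free medium wells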
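HT-1080-IDH1KD cells (IDH1 knocked down), 750/well in RPMI with 5% FBS, treated with compound 48 h at 37 degrees C. Viability by CellTiter-Glo luminescence, normalised to DMSO and no-cell wells; concentration-response curves classed.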
HT1080-NT tox: kills 2HG-producing HT-1080-NT fibrosarcoma cells | 1.6% of 360,000 active | HT-1080-NT fibrosarcoma viability, CellTiter-Glo ATP luminescence, 48 h | Potency, µM (top dose mostly 46.1 µM), for the others: at the top dose activity, negative = less viability, usual class: cytotoxic | AID 686970;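 note: NT is the 2HG producing partner of a matched IDH1 knockdown line; 0% = DMSO-treated cells and -100% = media-only wells without cells; nearly all actives have a fitted effect of over 55% in size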
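Viability by CellTiter-Glo luminescence after 48 h compound exposure at 37C of HT-1080-NT cells (750/well, RPMI, 5% FBS). % activity scaled between DMSO wells and medium-only wells, then curve-fitted and categorized by curve class.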
SW480 rereplic: inducers of DNA re-replication in SW480 colon cancer cells; SW480 DNA re-replication, Hoechst DNA content imaging, 48 h; Potency, µM (doses to about 46.1 µM), without a hit: top-dose re-replication activation, usual class: activators; 1.8% of 340,000 active; note: % of control where 0% means no effect; nearly all actives have a fitted effect of over 55% in size
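Readout is total intensity of Hoechst-stained nuclei, excited at 405 nm and collected at 500-530 nm. Compound treatment lasted 48 hr at 37 C in 5% CO2 before staining.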
An asterisk follows results filed as active; i = inactive; ? = inconclusive; / = no result given; [ ] = dose if it differs, or a comment. Calls come from the whole dose curve; as a rule, active = well fitted curve in the direction sought with a large enough effect; inconclusive = small, poorly fitted or top-dose-only effect, or another doubt; inactive = no such curve, though single readings can be large; an effect the other way counts as inactive or inconclusive. Potency is the fitted concentration of half-maximal effect.

SMILES | KB-V1 MDR tox | MCF10A rereplic | KB-3-1 tox | HT1080 IDH1KD tx | HT1080-NT tox | SW480 rereplic
Cc1ccc2cc(C#N)c(N3CCCN(C(=S)NCCCN(C)C)CC3)nc2c1 | i | 3.7µM* | ? | 21µM* | 21µM* | 23µM*
CN(C)Cc1csc(NC(=O)Nc2ccccc2Oc2ccccc2)n1 | ? | / | ? | ? | 16µM* | /
NC(=S)c1csc(CCNC(=O)c2ccccc2)n1 | i | / | i | 0% | -1% | /
O=C(NCCSCc1c(F)cccc1Cl)C1CCN(S(=O)(=O)Cc2ccccc2)CC1 | i | / | i | / | / | /
COc1ccc(-c2csc(=Nc3ccccc3)n2CCO)cc1 | 7.3µM* | ? | 12µM* | -23% | -22% | -6%
Cc1cc(NC(=O)c2ccc3nc(-c4ccccc4)c(-c4ccccc4)nc3c2)no1 | ? | 9.2µM* | i | -6% | -8% | ?
CC[C@@H]1C(c2cccc(Cl)c2)=NN(c2ccc(Br)cc2)[C@H]1C(=O)N1CCOC1=O | i | 1.3µM* | i | ? | ? | 10µM*
Cc1ccc(C(=O)Nc2nc(COc3ccccc3)cs2)s1 | ? | 21µM* | i | ? | ? | ?
Cc1ccc(CN2CC(C(=O)N3CCN(S(=O)(=O)c4ccc(C)cc4C)CC3)CC2=O)cc1 (stereo not given) | 16µM* | 2% | i | 1% | 2% | 1%
CCn1c(=O)c(C(=O)NNC(=O)c2ccccc2F)c(O)c2ccccc21 | 10µM* | ? | 15µM* | -25% | ? | ?
Cc1nc(NC(=S)NC(=O)c2cccs2)ccc1Br | ? | -2% | ? | 1% | -4% | -222%
CN1CC(c2ccc(Cl)c(Cl)c2)[C@@]2(COc3ccccc3C2=O)[C@@]12C(=O)Nc1ccccc12 (stereo not given in full) | 9.2µM* | 16µM* | ? | 7% | -10% | ?
Cc1cccc(NC(=O)CN2C(=O)CCn3nc(-c4cccn4C)cc32)c1C | i | / | i | / | / | /
O=[N+]([O-])c1cc(/C=N\O)ccc1Oc1ccc(F)cc1 | i | -8% | i | -16% | -10% | 2%
CCOC(=O)C1CCCN(C(=S)NC(=O)c2cc(Br)ccc2Cl)C1 (stereo not given) | i | 7% | i | 12% | 14% | 16µM*
CCC(C)(C)C1CCc2c(sc(N)c2C(N)=O)C1 (stereo not given) | i | ? | i | -10% | -3% | 1%
C[C@]12c3[nH]c4ccccc4c3CCN1C(=O)C(CC(=O)NCCc1ccccn1)C[C@@H]2C(=O)N1CCCCC1 (stereo not given in full) | i | -9% | i | 0% | 6% | -40%
CCCCNc1c(-c2cccc(-c3ccc(OC)cc3)c2)nc2ccc(C)cn12 | ? | 4.1µM* | ? | ? | ? | ?
Cc1nc(N2N=C(c3ccc(Cl)cc3)CC2c2ccco2)sc1C(=O)N(C)C (stereo not given) | ? | 23µM* | i | ? | -24% | 18µM*
COc1ccc(-c2nn(-c3ccccc3)cc2CN(C)CCn2ccnc2C)c(F)c1 | 9.2µM* | 2% | i | -5% | 0% | 0%
CCOc1ccc(-c2nnc(SCC(=O)c3ccccc3)n2-c2ccccc2)cc1 | i | / | i | / | / | /
COc1cccc(-n2nnnc2SCC(=O)N2CCCc3ccccc32)c1 | i | ? | i | 5% | -9% | 12µM*
Cc1ccc(NC(=O)C(C)Oc2ccccc2)cc1S(=O)(=O)N1CCCCCC1 (stereo not given) | i | 13% | i | -18% | -15% | -1%
Cc1ccc2nc(-c3ccc(NC(=S)NCC(C)(C)CN(C)C)cc3)sc2c1 | ? | 18µM* | i | 9% | 0% | ?
COc1ccc(-c2cc(-c3nnc(COC(=O)C4CC4C)o3)c3ccccc3n2)cc1OC (stereo not given) | ? | ? | i | 10% | 4% | 16µM*
SMILES | KB-V1 MDR tox | MCF10A rereplic | KB-3-1 tox | HT1080 IDH1KD tx | HT1080-NT tox | SW480 rereplic
Cc1cc(C(=O)N/N=C/c2ccc3c(c2)OCO3)c(C)o1 | ? | -49% | i | ? | -25% | -49%
O=C(CCN1CCOCC1)c1ccc(Cl)cc1 | i | 7.3µM* | i | -4% | -12% | 20%
Cc1ccc(-n2c(O)c(/C=N/NC(=O)C3COc4ccccc4O3)c3ccccc3c2=O)cc1 (stereo not given) | ? | ? | ? | -14% | -9% | ?
O=C(/C=C/c1ccc(Br)cc1)N1CCN(c2cccc(C(F)(F)F)c2)CC1 | ? | 13µM* | ? | -9% | ? | 9%
Cc1nc(Nc2ccncc2)c2oc3ccccc3c2n1 | i | ? | ? | 13µM* | -15%[9.24 µM] | ?
Cc1ccc(-c2cc(C(=O)NCCCN3CCOCC3)c3ccc(Cl)c(C)c3n2)cc1 | i | ? | i | 1% | -2% | 21µM*
Cc1nnc(NC(=O)c2csc3c2CCC(C)C3)s1 (stereo not given) | i | -8% | i | 2% | -1% | -41%
N#C/C(=N\Nc1ccc(S(=O)(=O)N2CCc3ccccc32)cc1)C(N)=S | i | 12% | ? | 9.2µM* | 10µM* | 1%
Cc1ccc(NC(=O)c2cccn2-c2nnc(N3CCCCC3)s2)cc1Cl | i | / | i | / | / | /
CC(=O)N(C(C)=O)c1ncc2c([nH]c3ccccc32)c1C#N | 6.5µM* | -1% | i | 7.1µM* | 11µM* | -1%

Source: PubChem BioAssay (National Center for Advancing Translational Sciences (NCATS))
